Hits are enriched below; roughly 3.6% of the tested compounds scored in any of these assays.
Pf apPOL inh: Pf-apPOL inhibitors, biochemical, fluorescence; Plasmodium falciparum apicoplast DNA polymerase (apPOL); Recombinant Pf-apPOL, molecular beacon fluorescence, 1.5 h; inhibition, % at 10 µM; actives 0.25% (n = 210,000); AID 1794808, 2022
mHTT-CaM PPI inh: mutant huntingtin-calmodulin interaction inhibitors – biochemical, AlphaScreen, primary screen. AlphaScreen His-mHTT/GST-CaM binding, luminescence. inhibition, % at 15 µM. P42858. actives 3.6% (n = 190,000)
Each line names hits and unclear results; the compound was inactive in the other large screens. Cut-off read from the data, not from the text of the source: active = inhibition above about 50%; inactive = the rest.

O=C1C(=Cc2ccc3c(c2)OCO3)Oc2c1ccc1c2CN(Cc2cccnc2)CO1	none
COc1ccc(N2CC(c3nnc(NC(=O)Cc4ccc(Cl)cc4)o3)CC2=O)cc1 (centres undefined)	none
Cn1c(=O)c(-c2ccc(C(=O)NCC3CCCO3)cc2)nc2ccccc21 (centres undefined)	none
CC1CC(Nc2ccccc2)c2ccccc2N1 (centres undefined)	none
CCCCCCN1C[C@H](n2cc(COC(=O)c3ccccc3)nn2)[C@@H](O)C[C@@H]1c1ccc(OC)cc1	mHTT-CaM PPI inh 56
CCN1C(=O)c2cccc3c(NC(=O)COc4ccc(Cl)cc4)ccc1c23	mHTT-CaM PPI inh 51.8
COc1ccc([C@H]2C[C@H](O)[C@@H](n3cc(COC(=O)c4ccccc4)nn3)CN2Cc2cccs2)cc1	mHTT-CaM PPI inh 90
NS(=O)(=O)c1ccc2c(c1)C1C=CCC1C(c1ccc([N+](=O)[O-])cc1)N2 (centres undefined)	mHTT-CaM PPI inh 92
Cc1cccc(N=Cc2cc(Cl)cc(Cl)c2O)c1C	none (no result: mHTT-CaM PPI inh)
Cc1c(NC(=O)COc2ccc([N+](=O)[O-])cc2)cccc1-c1nc2ncccc2o1	none
O=C(COc1ccccc1)N1N=C(c2ccc(Br)cc2)CC1(O)C(F)(F)F (centres undefined)	none
CC(=O)Nc1c2c(nn1-c1cccc(C)c1C)CSC2	none
O=C(NCc1cnccn1)c1ccc(N2CCNC(c3ccccc3)C2)nc1 (centres undefined)	none
COc1ccc(-c2noc(-c3ccc(N4CCC(C)CC4)nc3)n2)cc1	none
COCCNC(=O)C1CCN(Cc2cc3ccccc3n2Cc2ccccc2Cl)CC1	mHTT-CaM PPI inh 83.4
CCc1nnc2ccc(-c3noc(Cc4ccc(C)cc4)n3)cn12	none
Cc1ccc(C(=O)N2CCc3c(c(-c4nc(C5CC5)no4)nn3C)C2)cc1	none
O=C1[C@H](Cc2ccccc2)NCCCC[C@H](c2ccc(Cl)cc2)N1Cc1ccc(Cl)cc1	none
CC(C)(C)CC(C)(C)c1ccc(OCC(O)CN2CCCC2)cc1 (centres undefined)	mHTT-CaM PPI inh 100
CC1=NN(c2ccccc2)C(=O)/C1=C/c1ccc(N2CCOCC2)cc1	mHTT-CaM PPI inh 78.0
Cc1ccc(C(=O)N2CCN(c3cc(Oc4cccc(F)c4)ncn3)CC2)cc1	none
O=C(Nc1c(-c2ccccc2)nc2ccccn12)c1ccc(F)cc1	none
COc1cccc(CN2CCc3c(cc(C(=O)Nc4cc(OC)cc(OC)c4)n3C)C2)c1	mHTT-CaM PPI inh 62
COc1ccc(-c2nnc(SCC(=O)N3CCN(C)CC3)nc2-c2ccc(OC)cc2)cc1	Pf apPOL inh 54.1
Cc1nc(C(=O)Nc2ccc(Oc3ccccc3)cc2)c(C)n1C1CCN(C)CC1	mHTT-CaM PPI inh 81.8
O=[N+]([O-])c1ccc(CNc2ccc(F)c(F)c2)cc1	none
c1ccc(-n2cnnc2C2CCN(Cc3ccc[nH]3)CC2)cc1	none
O=C1OC(c2ccccc2F)=N/C1=C\c1ccccc1Br	none
COc1ccc(Cl)cc1NC(=O)CSc1nnc(-c2c[nH]c3ccccc23)n1C	mHTT-CaM PPI inh 54.7
Cc1ccc(S(=O)(=O)N2CCN(c3ccc([N+](=O)[O-])c(NCc4cccnc4)c3)CC2)cc1	none
Oc1ccc(COCc2ccccc2)c2cccnc12	mHTT-CaM PPI inh 99
O=C(CC1=CCCCC1)NC1CCc2[nH]c3ccc(Br)cc3c2C1 (centres undefined)	mHTT-CaM PPI inh 100
Cc1ccccc1-n1nc2c(c1NC(=O)c1ccccc1C(F)(F)F)CSC2	none
Cc1ccnc(NC(=O)C2c3ccccc3C(=O)N3CCc4ccccc4C23)c1 (centres undefined)	none
Cc1cnc2c(ccc3c(C)c(C)cnc32)c1C	mHTT-CaM PPI inh 100.2 (no result: Pf apPOL inh)
N#CC1=C(N)SC(N)=C(C#N)C1c1cccc(Cl)c1	mHTT-CaM PPI inh 74
Cc1nc(C(=O)NCCc2ccccn2)c(C)n1C1CCN(S(C)(=O)=O)CC1	none
Cc1cccc(NC(c2ccncc2)c2ccc3cccnc3c2O)n1 (centres undefined)	mHTT-CaM PPI inh 100
CSc1ccccc1C(=O)N1CCC(Cn2nc(C)cc2C)CC1	none
COCCNC(=O)C1CCCc2c1[nH]c1ccccc21 (centres undefined)	none
Cc1nc(NC(=O)c2n[nH]c3ccccc23)sc1C(=O)N(C)C	none
COc1cc(SC)ccc1C(=O)Nc1nc2ccc(S(C)(=O)=O)cc2s1	mHTT-CaM PPI inh 63
COCCNC(=O)C1CCN(Cc2cc3ccccc3n2Cc2cccc(F)c2)CC1	mHTT-CaM PPI inh 63.0
COc1ccc(-c2nccc(C3CCCN(C(=O)Cc4ccc(F)cc4)C3)n2)cc1 (centres undefined)	none
COc1cccc(-c2n[nH]c(=O)[nH]2)c1	none
COc1ccc(OC)c(-c2c(C)c3cc(OCC(C)=O)ccc3oc2=O)c1	none
COc1ccc(-n2nc3c(c2NC(=O)/C=C/c2ccccc2)CSC3)cc1	mHTT-CaM PPI inh 52
Cc1nccn1CC(=O)N1CCCC(OCc2nc(C3CC3)no2)C1 (centres undefined)	none
Cc1ccnc(N2CCC(C(=O)N3CCCC3)CC2)n1	none
N#CC1=C(N)SC(N)=C(C#N)C1c1ccc(Cl)cc1	none
CC1CCN(CCNc2ccc(-c3nc(-c4ccc(F)cc4)no3)cn2)CC1	mHTT-CaM PPI inh 51
Cc1cc(Br)ccc1NC(=O)CCS(=O)(=O)c1ccc(Br)s1	none
O=C1NC2=C(C(=O)c3ccccc32)C(c2ccccc2)N1 (centres undefined)	none
CC1CCN(CC2CCN(S(=O)(=O)c3cccc(C(F)(F)F)c3)CC2)CC1	none
O=C(Nc1cccnc1Cl)c1cnn2c1NC(c1ccccc1)CC2C(F)(F)F (centres undefined)	none
O=C1c2ccccc2C(=O)c2c1ccc(C(=O)N1CCN(c3ccccn3)CC1)c2NCCO	mHTT-CaM PPI inh 78
O=C(NC(Nc1cccc([N+](=O)[O-])c1)C(Cl)(Cl)Cl)c1cccnc1 (centres undefined)	none
CC(C)n1c(=O)c2c(ncn2Cc2cccc(F)c2)n(-c2ccc(F)c(F)c2)c1=O	none
Cc1cc2n(n1)CCCN2C(=O)CCC(=O)N1CCc2ccccc21	none
CC(C)CC1C(=O)N(Cc2cn(Cc3ccco3)nn2)CCS(=O)(=O)N1Cc1ccc(-c2ccncc2)cc1 (centres undefined)	none
Cc1ccc(C2=NC3(CCN(C(C)C)CC3)NC(c3cc(Cl)ccc3O)C2)cc1 (centres undefined)	none
COc1cccc(C2=NN3C(C2)c2cccc(OC)c2OC32CCCCC2)c1 (centres undefined)	mHTT-CaM PPI inh 52.0
COc1ccc(Cl)cc1NC(=O)c1cnn2c(C(F)(F)F)cc(-c3ccco3)nc12	none
COc1ccc(-c2c(C)oc3cc(O)ccc3c2=O)cc1	Pf apPOL inh 62
COc1ccc(C2=COC3(CCCN(C(=O)c4ccco4)C3)C2)cc1 (centres undefined)	none
COc1cc(CNc2ccc3cn[nH]c3c2)ccc1O	none
O=c1c2cn[nH]c2nc(SCc2cccc([N+](=O)[O-])c2)n1-c1ccccc1F	none
Cc1[nH]c2ccccc2c1CCNC(=O)/C(=C/c1ccc2c(c1)OCO2)NC(=O)c1ccccc1	mHTT-CaM PPI inh 75
O=C(Nc1ccc(F)cc1F)N1CCCC1c1ccc(F)cc1 (centres undefined)	none
CC(=O)N1CCN(CC(=O)N2N=C(c3ccccc3F)CC2c2ccccc2)CC1 (centres undefined)	none
